Screening results (PubChem)
tim23-1 inh: inhibits growth of tim23-1 mutant yeast; 330,000 compounds, 1.3% hits; inhibition, % at 20 µM; AID 463212; S. cerevisiae tim23-1 growth, BacTiter-Glo luminescence, 24 h;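 active means growth inhibition of the mutant yeast at or above 50%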;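 further: temperature-sensitive mutant grown at 25 °C; plate controls were DMSO-treated mutant yeast for no effect and medium wells lacking yeast for full effect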
Yeast superoxide: lowers age-related superoxide in aged yeast cells; S. cerevisiae aged cells, superoxide DHE fluorescence; hits give low values; superoxide response (% of plate mean), % at 10 µM; 330,000 compounds, 0.18% hits;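 active means superoxide response under a set limit, about three screen SD below normal, cut at about 65% in these data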;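 further: yeast aged for seven days with compound at 30 °C before DHE staining; 100% = average MFI of all compound-treated wells on the plate with controls excluded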
tim10-1 inh: growth inhibitors of tim10-1 mutant yeast; inhibition, % at 20 µM; S. cerevisiae tim10-1 ts strain growth, BacTiter-Glo, 24 h; 330,000 compounds, 2.2% hits;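 active means inhibition of at least 40%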;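 further: mutant grown at 25 °C; 0% = DMSO wells with yeast and 100% = wells holding no yeast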
TIM10 inh: TIM10 yeast growth inhibition | S. cerevisiae TIM10 strain growth, BacTiter-Glo luminescence, 24 h | inhibition, % at 10 µM | 330,000 compounds, 1.4% hits;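 active means inhibition of 40% or more at the single tested concentration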;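 further: wild-type TIM10 isogenic control strain grown at permissive 25 °C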
NALP3 yeast inh: blocks the NALP3 inflammasome reconstituted in yeast; Yeast reconstituted NLRP3/ASC/caspase-1, beta-gal luminescence, 24 h; inhibition, % at 10 µM; 330,000 compounds, 0.39% hits; AID 2825;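 active means inhibition of 50% or more; inactive means inhibition below 50%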;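 further: plate controls were induced DMSO wells for no effect and uninduced yeast grown without galactose for full effect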
tim10-1 conf: confirmation of tim10-1 mutant yeast growth inhibitors. shares compounds with tim10-1 inh. S. cerevisiae tim10-1 ts strain growth, BacTiter-Glo, 24 h. inhibition, % at 20 µM. 7,400 compounds, 56% hits. AID 463213;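 active means inhibition of yeast growth at or above a set limit in either of two repeat tests at 20 µM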;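 further: tim10-1 mutant grown at permissive 25 °C to find synthetic lethal compounds; 0% = DMSO yeast wells and 100% = medium wells without yeast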
tim10 confirm: confirmation of TIM10 yeast growth inhibitors; 4,600 compounds, 63% hits; S. cerevisiae tim10 strain growth, BacTiter-Glo luminescence, 24 h; inhibition, % at 10 µM; shares compounds with TIM10 inh;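 active means inhibition of yeast growth at or above a set limit in either of two replicates at 10 µM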;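 further: this counterscreen used the strain with wild-type TIM10; 0% = yeast with DMSO and 100% = medium wells lacking yeast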
tim23-1 confirm: tim23-1 yeast growth inhibition, confirmed; shares compounds with tim23-1 inh; S. cerevisiae tim23-1 growth, BacTiter-Glo luminescence, 24 h; inhibition, % at 20 µM; 4,400 compounds, 83% hits;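 active means inhibition above about 39% in either of two replicate wells at 20 µM, limit read from the data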;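 further: temperature-sensitive tim23-1 mutant grown at 25 °C; 0% = DMSO wells with yeast and 100% = medium wells without yeast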
Numbers without * were called inactive; · = not tested or not shown. Hits are enriched below; roughly 3.8% of the tested compounds scored in any of these assays.

SMILES	tim23-1 inh	Yeast superoxide	tim10-1 inh	TIM10 inh	NALP3 yeast inh	tim10 confirm	others
Cc1cccn2c(=O)c3cc(C(=O)NCCN4CCOCC4)c(=N)n(Cc4ccc(F)cc4)c3nc12	0.9	109.0	-0.5	10.8	9.9	·
CCN(CC)C(=O)c1cccc2nc3ccccc3nc12	1.5	81.2	-4.7	4.4	12.2	·
CC(C)Oc1ccccc1NC(=O)CSc1nccn1C	4.9	102.5	3.2	8.1	11.2	·
CCN(CC)c1ccc2c(C)cc(=O)oc2c1	30.6	97.5	4.2	-11.4	24.3	·
Cc1cc2n(n1)C(c1cn(-c3ccccc3)nc1C)Nc1ccccc1-2 (stereo unspecified)	22.3	101.5	14.1	22.9	17.1	·
COc1ccc(-n2nc(C#N)c(Cl)cc2=O)cc1	60.8*	·	46.9*	31.3	-41.3	·	tim10-1 conf=30.3;tim23-1 confirm=48.0*
C[n+]1ccccc1/C=C1\Sc2ccccc2N1CCO	-9.8	97.1	-13.5	-4.8	19.2	·
N/C(=N\OC(=O)c1ccc([N+](=O)[O-])cc1Cl)c1ccccn1	58.7*	94.3	53.2*	42.0*	14.7	52.3*	tim10-1 conf=44.6*;tim23-1 confirm=64.8*
CN(CCCNC(=O)CCC(=O)N1CCOc2ccc(Cl)cc21)Cc1ccccc1	-5.0	86.3	3.4	-3.1	15.2	·
Cc1ccc(C(C[N+](=O)[O-])n2nc(C)cc2C)cc1 (stereo unspecified)	80.1*	106.4	52.6*	22.5	32.3	·	tim10-1 conf=35.8*;tim23-1 confirm=72.7*
CC1CCCCC1NC(=O)Cc1ccc(S(=O)(=O)N2CCOCC2)s1 (stereo unspecified)	25.3	113.3	17.3	12.1	0.6	·
CN(C)Cc1ccc(-c2nc3cccc4c3n2CCNC4=O)cc1	1.5	90.2	-3.2	8.6	0.7	·
O=C(O)c1ccc(Nc2nc(-c3ccc([N+](=O)[O-])cc3)nc3ccccc23)cc1	-6.5	97.2	-8.5	-8.7	22.5	·
O=C(NCc1ccc(Cl)cc1)N1CCc2ccccc2C1	24.2	106.5	20.3	-13.9	15.8	·
Cc1cccc(NC(=S)NC2CCCCC2)n1	52.1*	116.2	41.0*	49.7*	18.5	43.8*	tim10-1 conf=27.6;tim23-1 confirm=49.9*
O=C(Nc1cc(Cl)ccc1-n1cncn1)c1ccc([N+](=O)[O-])o1	66.3*	80.2	71.7*	48.1*	10.3	55.8*	tim10-1 conf=57.7*;tim23-1 confirm=50.0*
Cc1ccc(C(=O)CSc2nnc(CNc3ccc(C)cc3C)n2Cc2ccco2)cc1	9.2	92.0	20.0	19.0	10.3	·
Cc1ccc(S(=O)(=O)Nc2ccc(Br)cc2/C=N/n2cnnc2)cc1	76.6*	96.3	41.4*	26.5	34.9	·	tim10-1 conf=35.1*;tim23-1 confirm=72.0*
CCOC(=O)C(=O)NCC(c1ccco1)S(=O)(=O)c1cccs1 (stereo unspecified)	0.2	87.3	19.3	-0.2	-5.5	·
N/C(=N\OC(=O)c1cc([N+](=O)[O-])ccc1Cl)c1ccccn1	27.6	99.9	18.8	9.8	5.1	·
O=C(Nc1ccccc1Cl)c1ccccc1Oc1ccc(C(F)(F)F)cc1[N+](=O)[O-]	55.7*	106.5	43.6*	12.2	12.8	·	tim10-1 conf=35.8*;tim23-1 confirm=50.6*
COc1ccc(C2CC2/C(C)=N/OC(=O)c2ccc(F)cc2)cc1 (stereo unspecified)	77.3*	115.7	49.3*	84.4*	25.4	91.9*	tim10-1 conf=23.1;tim23-1 confirm=61.1*
Nc1ccc2nn(-c3cc([N+](=O)[O-])ccc3O)nc2c1	58.3*	101.6	51.3*	28.3	1.7	·	tim10-1 conf=37.8*;tim23-1 confirm=52.8*
CC(CN1CCCCC1)OC(=O)c1ccc2c(c1)OCCO2 (stereo unspecified)	19.0	102.1	3.4	-8.1	23.2	·
Cc1ccsc1C(=O)N/N=C/c1ccc2c(c1)OCO2	34.3	105.3	-7.7	21.2	10.1	·
SMILES	tim23-1 inh	Yeast superoxide	tim10-1 inh	TIM10 inh	NALP3 yeast inh	tim10 confirm	others
OCCCNc1nc(-c2ccc(Br)cc2)nnc1-c1ccc(Cl)cc1	53.7*	115.2	41.7*	11.6	6.3	·	tim10-1 conf=30.9*;tim23-1 confirm=58.5*
Cc1ccc(C)c(NC(=O)CS(=O)(=O)c2cccc3nsnc23)c1	16.7	92.7	-2.2	-7.0	12.9	·
CC(=O)Nc1ccc(S(=O)(=O)N(C)CC(=O)OC(C)C(=O)N(C)C2CCCCC2)cc1 (stereo unspecified)	-16.6	97.7	-1.5	3.2	18.1	·
O=S(=O)(c1ccccc1)c1cnc2ccccc2c1	10.3	99.3	10.9	-3.0	45.6	·
COc1ccc2c3n(nc2c1)CCN=C3c1cc(Cl)c(N)c(Cl)c1	54.7*	102.0	42.0*	28.9	9.7	·	tim10-1 conf=18.2;tim23-1 confirm=51.2*
O=C(NCCS(=O)(=O)N1CCN(c2ccccc2)CC1)c1ccc(Br)o1	17.0	78.2	20.5	5.2	32.2	·
O=C(NC(=S)Nc1ccccc1N1CCCCC1)c1ccco1	54.1*	95.8	49.1*	52.4*	-43.5	-18.0	tim10-1 conf=36.7*;tim23-1 confirm=51.4*
Cc1ccccc1CCNC(=O)C1CCC(=O)N(C2CCCCCC2)C1 (stereo unspecified)	5.9	90.1	14.8	4.4	9.5	·
CCn1c(SCc2cccc(F)c2)nc2c(c1=O)SCC2	4.3	108.0	15.2	-9.6	3.4	·
Oc1c(Br)cc(Br)cc1C=Nc1cccnc1	79.4*	111.5	56.9*	67.0*	24.1	48.0*	tim10-1 conf=41.7*;tim23-1 confirm=89.8*
CCOC(=O)Oc1ccc2c(=O)c(Oc3cccc(C)c3)coc2c1	55.1*	143.3	55.7*	40.9*	-28.4	41.3*	tim10-1 conf=48.0*;tim23-1 confirm=58.8*
CCn1c(/C=C2/C(=O)N(C)c3ccccc32)nc2ccccc2c1=O	53.6*	107.6	50.5*	37.3	23.7	·	tim10-1 conf=32.3*;tim23-1 confirm=58.2*
Cc1ccc(S(=O)(=O)CC#CCOC(=O)c2ccc([N+](=O)[O-])cc2)cc1	76.1*	90.1	59.5*	30.0	-16.4	·	tim10-1 conf=47.2*;tim23-1 confirm=80.6*
N#CCc1nn(-c2ccc(Cl)cc2)c(N)c1C#N	7.7	99.7	4.0	12.3	11.6	·
CCOC(=O)NNc1ccccc1	4.1	77.5	-31.6	-41.1	5.9	·
CCOc1ccc(C2=Nn3c(CC)nnc3SC2)cc1	4.7	93.9	1.2	-6.4	15.1	·
COc1ccccc1N1CCN(C(=O)c2ccc3c(Cl)c4c(nc3c2)CCCC4)CC1	55.6*	102.5	53.4*	30.7	9.5	·	tim10-1 conf=36.0*;tim23-1 confirm=57.2*
Cc1ccc(-n2cnc3scc(-c4cccs4)c3c2=O)cc1	50.1*	91.4	41.5*	30.9	15.3	·	tim10-1 conf=45.5*;tim23-1 confirm=57.5*
Cc1cccc(OCCN2CSC(=S)N(C)C2)c1	59.4*	116.6	41.7*	25.7	49.5	·	tim10-1 conf=14.1;tim23-1 confirm=75.8*
COc1cc(/C=C(/C#N)C(=O)NCc2ccccc2)cc(OC)c1OC	62.6*	96.0	55.0*	34.0	14.6	·	tim10-1 conf=49.1*;tim23-1 confirm=60.5*
O=C(NCC1CC1)c1ccc2c3n(nc2c1)-c1ccccc1CO3	69.1*	87.6	42.2*	44.6*	24.5	44.3*	tim10-1 conf=42.3*;tim23-1 confirm=68.9*
CCCCOP(=O)(c1ccc(N(C)C)cc1)C(O)c1ccc(OC)cc1 (stereo unspecified)	23.0	94.4	19.8	6.5	-6.9	·
O=Cc1ccc(O)c2ncccc12	70.5*	·	43.7*	54.4*	35.5	75.1*	tim10-1 conf=8.1;tim23-1 confirm=72.0*
